Shown are actives, neighbours in structure and some others; about 2.7% of the full set was active somewhere.
GLP1R inv ag – inverse agonists of human GLP-1 receptor; HEK293 GLP-1R CRE-luciferase, luminescence, 24 h; GLP-1R form is constitutively active; 1.6% of 410,000 active; Potency, µM (top dose mostly 38.3 µM), usual class: inhibitors; further: nearly all actives have a fitted effect of over 55% in size
Target sequence (P43220 whole entry, looked up): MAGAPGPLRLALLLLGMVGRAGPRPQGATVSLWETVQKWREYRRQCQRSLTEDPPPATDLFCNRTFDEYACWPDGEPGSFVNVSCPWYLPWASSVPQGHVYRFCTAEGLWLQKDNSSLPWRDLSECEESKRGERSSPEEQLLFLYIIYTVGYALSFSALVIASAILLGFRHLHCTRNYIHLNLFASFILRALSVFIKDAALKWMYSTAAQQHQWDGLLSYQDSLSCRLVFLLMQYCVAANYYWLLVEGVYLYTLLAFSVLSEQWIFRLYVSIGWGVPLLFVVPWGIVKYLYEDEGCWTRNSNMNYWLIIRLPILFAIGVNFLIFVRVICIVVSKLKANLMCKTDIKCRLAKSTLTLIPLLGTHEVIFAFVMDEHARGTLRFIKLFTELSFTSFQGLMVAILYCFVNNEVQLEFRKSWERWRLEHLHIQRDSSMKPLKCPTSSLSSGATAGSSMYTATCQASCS
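qHTS in 1536-well format: reporter HEK293 cells expressing constitutive GLP-1R activity in DMEM + 10% Nu serum, 24 hr with compounds at 37 deg C, luminescence read after 12 min with detection reagent.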
rTrxR1 inhibitor – blocks rat thioredoxin reductase 1; recombinant rTrxR1, NADPH fluorescence consumption, selenite substrate; Potency, µM (doses to about 114 µM), hits mostly inhibitors; 1% of 390,000 active; AID 588453; further: nearly all actives have a fitted effect of over 65% in size
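Rat TrxR1 (90 nM in the dispensed reagent) was pre-reduced with 400 uM NADPH for 5 min at room temperature, then incubated with compound for 15 min. After 400 uM selenite was added, NADPH fluorescence (Ex 340/Em 450 nm) was followed for 8 min.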
HEK293 tox – cytotoxicity counter-screen for GLP-1 receptor inverse agonists. HEK293 cAMP-luciferase reporter cells, luminescence, 24 h. Potency, µM (highest dose often 38.3 µM), most hits filed as inhibitors. 0.13% of 410,000 active;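 further: loss of luciferase light is scored as toxicity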
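Compound-treated cells are incubated 24 hr at 37 deg C under 5% CO2 after a 12 hour attachment period, then luciferase detection reagent is added and luminescence is measured following 12 min at room temperature; lowered signal indicates toxicity.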
GLP1R ag – activates the human GLP-1 receptor; P43220; HEK293 GLP-1R CRE-luciferase, luminescence, 4-6 h; cells express a hypersensitive GLP-1R form; Potency, µM (top dose mostly 45.6 µM), most hits filed as activators; 0.007% of 380,000 active; AID 624172
TrxR1 substrate – rat thioredoxin reductase 1 substrate activity | O89049 | 0.01% of 390,000 active | purified TrxR1 substrate turnover, NADPH consumption readout | Potency, µM (highest dose often 114 µM) | AID 588456; further: nearly all actives have a fitted effect of over 50% in size
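Rat TrxR1, dispensed at 90 nM, was prereduced with 400 uM NADPH (final) for 5 min at ~22 deg C, then incubated with compound 15 min before 400 uM selenite. A first-read NADPH fluorescence drop versus no-compound background flagged substrates.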
IDH1 R132H inh – inhibitors of human mutant IDH1 R132H; IDH1-R132H enzyme, NADPH consumption, diaphorase/resazurin fluorescence; Potency, µM (top dose mostly 76.6 µM), hits mostly inhibitors; 0.093% of 390,000 active; AID 602179; further: nearly all actives have a fitted effect of over 65% in size
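IDH1-R132H (0.5 ug/mL dispensed) in pH 7.5 Tris buffer was preincubated 30 min with compound, then given a substrate mix of 0.016 mM NADPH and 2 mM alpha-KG for 80 min at room temperature; remaining NADPH was read by diaphorase/resazurin fluorescence.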
Large screens that a line does not name were inactive. The call rests on the fitted dose curve; in most records, active means well fitted curve in the direction sought with a large enough effect; inconclusive means small, poorly fitted or top-dose-only effect, or another doubt; inactive means no such curve, though single readings can be large; an effect the other way counts as inactive or inconclusive.

NC(=O)C1CCN(C(c2ccccc2Cl)c2nnnn2Cc2ccc3c(c2)OCO3)CC1 (stereo unspecified)	none
O=C(Cc1coc2cc3c(cc12)CCC3)NCC1(N2CCCCC2)CCCCC1	GLP1R inv ag 10µM, HEK293 tox inconclusive
CC(CNC(=O)c1cnn(-c2ccc(F)cc2)c1-n1cccc1)c1ccccc1 (stereo unspecified)	GLP1R inv ag 10µM
Cc1ccc2[nH]c(=O)c(CN(CCCO)Cc3nnnn3Cc3ccco3)cc2c1	rTrxR1 inhibitor 28µM (no result: GLP1R inv ag, HEK293 tox, GLP1R ag, IDH1 R132H inh)
CCOc1ccc(NC(=O)CSC2=Nc3ccccc3C3=NC(CC(=O)NCc4ccco4)C(=O)N23)cc1 (stereo unspecified)	GLP1R inv ag inconclusive (no result: GLP1R ag)
CCOc1ccc2[nH]c(=O)c(CN(Cc3cccs3)Cc3nnnn3C(C)(C)CC)cc2c1	GLP1R inv ag inconclusive, HEK293 tox 11µM
CCOC(=O)c1c(NC(=O)c2cc3nc(-c4ccc(Br)cc4)cc(C(F)(F)F)n3n2)sc(C(C)=O)c1C	none (no result: GLP1R ag)
CCOC(=O)c1c(C)[nH]c(C(=O)OCC(=O)N2c3ccccc3CC2C)c1C (stereo unspecified)	GLP1R inv ag 8.9µM
COC(=O)c1c(NC(=O)CCS(=O)(=O)c2ccccc2)sc2c1CCN(C)C2	rTrxR1 inhibitor inconclusive
CCOC(=O)C1=C(C)NC(C)=C(C(=O)OCC)C1C(=O)OCC(=O)N1c2ccccc2CC1C (stereo unspecified)	GLP1R inv ag inconclusive
COc1cccc(NC(=O)C2(C)CCN2Cc2cccc(OC)c2F)c1 (stereo unspecified)	GLP1R inv ag inconclusive (no result: rTrxR1 inhibitor, TrxR1 substrate, IDH1 R132H inh)
COc1ccccc1/C=C/C(=O)c1cc(Br)ccc1OC(=O)c1ccco1	GLP1R inv ag 5µM, HEK293 tox inconclusive
NC(=O)C1CCCCc2c1[nH]c1ccc(Cl)cc21 (stereo unspecified)	GLP1R inv ag 12.6µM
Clc1ccc2[nH]c3c(c2c1)CNCC3	GLP1R inv ag 10µM
Cc1ccc(CN(C)C(=O)C2CCC(=O)N(CCc3ccccc3)C2)o1 (stereo unspecified)	rTrxR1 inhibitor 40µM
Cc1ccc(N(Cc2cc(=O)[nH]c3ccccc23)C(=O)CCl)c(C)c1	GLP1R inv ag 5.6µM, rTrxR1 inhibitor 79µM
CN(C)CCNc1oc(COc2ccc(Cl)cc2)nc1C#N	rTrxR1 inhibitor 14.1µM
CCCc1[nH]nc2c1C(Cc1ccccc1)C(C#N)=C(N)O2 (stereo unspecified)	rTrxR1 inhibitor inconclusive
CS(=O)(=O)n1nc(OC(=O)c2cccc3ccccc23)cc1N	rTrxR1 inhibitor 56µM
CCOC(=O)C1=C(CN2CCSCC2)NC(=O)NC1c1ccc2c(c1)OCO2 (stereo unspecified)	HEK293 tox inconclusive
COc1ccc2c(c1)c1c(c(=O)n(-c3ccccc3C)c(=O)n1Cc1c(F)cccc1Cl)n2C	none
COCCN(Cc1ccccc1)C(=O)c1cccc(S(=O)(=O)N2CCN(Cc3ccccc3)CC2)c1	GLP1R inv ag 14µM (no result: rTrxR1 inhibitor, TrxR1 substrate)
CC(=O)c1ccc(NC(=S)NC(=O)/C=C/c2ccco2)cc1	rTrxR1 inhibitor inconclusive
Cc1c(N2C(=O)/C(=C\c3ccc(N(C)C)cc3)N(C)C2=S)c(=O)n(-c2ccccc2)n1C	rTrxR1 inhibitor inconclusive, HEK293 tox inconclusive, TrxR1 substrate inconclusive
CN(C)c1ccc(C(CNC(=O)c2c(F)cccc2Cl)N2CCOCC2)cc1 (stereo unspecified)	none (no result: GLP1R ag)
Cc1ccc(C(=O)CC(C(=O)O)n2cnc([N+](=O)[O-])n2)cc1 (stereo unspecified)	GLP1R inv ag inconclusive, rTrxR1 inhibitor 31.6µM
COc1ccc(N(C(=O)CCl)C(C(=O)NC2CCCCC2)c2cccnc2)cc1 (stereo unspecified)	rTrxR1 inhibitor 16µM
Oc1[nH]c2ccccc2c1N=NC(=S)NCC1CCCO1 (stereo unspecified)	rTrxR1 inhibitor inconclusive, HEK293 tox inconclusive
Cc1cc(C)n(CC(O)Cn2c3ccccc3c3ccccc32)c(=O)n1 (stereo unspecified)	none
O=C(Nc1ccc2nc(-c3ccco3)c(-c3ccco3)nc2c1)N1CCN(c2ccccn2)CC1	GLP1R inv ag inconclusive, rTrxR1 inhibitor 1.4µM
COc1ccc(CN2C(=O)C(NC(=O)c3ccccc3OC)(C(F)(F)F)N=C2c2ccccc2)cc1 (stereo unspecified)	GLP1R inv ag inconclusive
Cc1ccc(N(CC(O)Cn2c3ccccc3c3ccccc32)S(=O)(=O)c2ccc(F)cc2)cc1 (stereo unspecified)	none (no result: GLP1R ag)

Assay outcomes as filed in PubChem BioAssay.
